TNAP act mid DEA: activators of human TNAP at intermediate phosphate acceptor. purified TNAP, CDP-star luminescence, 100 mM DEA, 30 min; active compounds read high; scale: 0 levamisole-inhibited, 1 vehicle-only enzyme. activation factor at 20 µM. 64,000 tested, under 10 active;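 active = activation factor of at least 2 at 20 µM, relative to controls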
Target sequence (P05186 whole entry, looked up): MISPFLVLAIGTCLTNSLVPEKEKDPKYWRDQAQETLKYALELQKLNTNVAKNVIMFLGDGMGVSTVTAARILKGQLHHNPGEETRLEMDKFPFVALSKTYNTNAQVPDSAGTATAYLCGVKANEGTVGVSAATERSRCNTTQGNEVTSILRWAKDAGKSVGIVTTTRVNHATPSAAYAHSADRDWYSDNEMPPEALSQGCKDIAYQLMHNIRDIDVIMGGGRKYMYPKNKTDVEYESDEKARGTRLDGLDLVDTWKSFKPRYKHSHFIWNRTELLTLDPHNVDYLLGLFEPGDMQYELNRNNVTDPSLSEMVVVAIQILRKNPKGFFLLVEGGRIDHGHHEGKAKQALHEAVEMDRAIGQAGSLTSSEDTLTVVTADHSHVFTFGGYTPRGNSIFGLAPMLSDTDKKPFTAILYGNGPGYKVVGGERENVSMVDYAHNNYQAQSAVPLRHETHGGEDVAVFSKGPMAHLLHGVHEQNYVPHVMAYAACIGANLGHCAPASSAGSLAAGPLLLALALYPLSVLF
HUVEC tox IL1B: toxic to HUVEC cells under IL-1B stimulation. HUVEC cell count loss, Hoechst imaging, IL-1B stimulated. cell count reduction, % at 2 µM. 94,000 compounds, 0.41% hits;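 active = cell count reduction more than 3 SD above the screen-wide mean, cut at about 70% in these data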
PLAP activator: activates human placental alkaline phosphatase; P05187; purified PLAP enzyme, luminescent substrate read-out; active compounds read high; activation fold at 20 µM; 96,000 compounds, 1.2% hits; AID 696; in the data active = activation fold above about 2
IL1B NFkB pot: enhances IL-1B driven NFkB nuclear translocation | 94,000 compounds, 0.3% hits | activation, % at 2 µM | HUVEC IL-1B NFkB p65 nuclear translocation imaging;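 active = activation above 40%, about the mean plus 3 SD, also judged a hit on visual image review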;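 note: percent activation is computed from the nuclear over cytoplasmic p65 intensity ratio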
NFkB transloc inh: blocks IL-1B driven NFkB nuclear translocation in HUVEC cells. HUVEC IL-1B NFkB p65 nuclear translocation imaging. inhibition, % at 2 µM. 94,000 compounds, 0.43% hits. AID 796;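 active = inhibition above about 30% together with a positive call from visual inspection of the well image, limit read from the data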;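 note: nuclear over cytoplasmic p65 intensity ratio measured by imaging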
Large screens that a line does not name were inactive. Sampled rows, rich in hits. Any-hit rate of the full collection: about 2.1%.

COc1cccc(CSc2nnc(-c3ccco3)n2C)c1	none
Cn1c(SCC(=O)Nc2ccc3c(c2)OCO3)nnc1-c1cnccn1	HUVEC tox IL1B 86.5
Cc1cc2nc(C3CCN(CC4COc5ccccc5O4)CC3)[nH]c2cc1C (configuration not stated)	none (no result: PLAP activator)
O=C(CCc1nc2ccccc2[nH]1)Nc1ccc2c(c1)OCO2	NFkB transloc inh 44
c1ccc(-c2nnc(CSc3nc4ccccc4[nH]3)o2)cc1	PLAP activator 2.2
COc1ccc(Cc2noc(COc3ccc(Cl)cc3)n2)cc1	none (no result: TNAP act mid DEA)
COc1cc(NC(=O)CN2C(=O)c3ccccc3S2(=O)=O)c(OC)cc1Cl	none
CCN(CC(=O)N1CCCCCC1)S(=O)(=O)c1ccc(Cl)cc1	none
CCCCC[n+]1ccn(-c2nc3ccccc3nc2[N-]S(=O)(=O)c2ccc(C)cc2)c1	HUVEC tox IL1B 82, NFkB transloc inh 98 (no result: TNAP act mid DEA)
CCOC(=O)c1ccc(CSc2ncn[nH]2)o1	none
CCC(C)NC(=O)c1ccc(CS(=O)(=O)Cc2ccc(Cl)cc2)o1 (configuration not stated)	none (no result: TNAP act mid DEA)
Cc1ccc(NC(=O)COc2ccc(/C(N)=N/O)cc2)cc1C	none (no result: HUVEC tox IL1B, PLAP activator, IL1B NFkB pot, NFkB transloc inh)
Cc1ccc(S(=O)(=O)Nc2ccc3c4c(cccc24)CC3)c(C)c1	none (no result: TNAP act mid DEA, PLAP activator)
O=C(c1cccc(C(F)(F)F)c1)N1CCOC12CCN(c1ncc(C(F)(F)F)cc1Cl)CC2	NFkB transloc inh 33 (no result: TNAP act mid DEA)
CCc1ccc(S(=O)(=O)NCc2cn3ccccc3n2)s1	PLAP activator 2
CC(C)C(=O)Nc1ccnc(-c2cccnc2)n1	none (no result: TNAP act mid DEA)
N#CCC(CNc1ncc(C(F)(F)F)cc1Cl)OC(=O)c1ccc(Cl)cc1Cl (configuration not stated)	none (no result: TNAP act mid DEA)
COc1ccc(C(=O)Nn2c(SCc3ccc([N+](=O)[O-])cc3)nc3ccccc3c2=O)cc1	none (no result: TNAP act mid DEA)
CCCC[n+]1ccn(-c2nc3ccccc3nc2[N-]S(=O)(=O)c2ccc(C)cc2)c1	none (no result: TNAP act mid DEA)
CC(C)NS(=O)(=O)c1ccc(CCC(=O)NCc2cccnc2)cc1	none (no result: HUVEC tox IL1B, IL1B NFkB pot, NFkB transloc inh)
C=CCNC(=O)NC(=O)COC(=O)CCCSc1nc2ccccc2[nH]1	none
CC1CN(C(=O)c2scc3c2OCCO3)CC(C)O1 (configuration not stated)	HUVEC tox IL1B 93, NFkB transloc inh 80
Cc1ccn2cc(CNS(=O)(=O)c3ccc(Cl)s3)nc2c1	PLAP activator 2.1
Cc1cc(C)nc(-n2c(Nc3ccccc3)cc(=O)c3c(C)n(-c4ccccc4)c(=O)nc32)n1	none (no result: PLAP activator)
CCOC(=O)C1CN(S(=O)(=O)c2ccc(OC)cc2)c2cc(S(=O)(=O)CC)ccc2O1 (configuration not stated)	none (no result: TNAP act mid DEA)
C=C(C)COc1ccc(-c2[nH]ncc2-c2ccccc2)c(O)c1	none (no result: TNAP act mid DEA)
COc1ccccc1OCc1nc(Cc2ccc(Cl)cc2)no1	IL1B NFkB pot 41.6
Cc1cccc(CSc2ncnc3nc[nH]c23)c1	PLAP activator 2.2 (no result: HUVEC tox IL1B, IL1B NFkB pot, NFkB transloc inh)
CC(C)CCNC(=O)CN(C(=O)Cn1nnc(-c2ccccc2F)n1)c1cccc2c1CCCC2	PLAP activator 2.6 (no result: TNAP act mid DEA)
CN(Cc1ccccc1)c1nc2c(c(=O)n(C)c(=O)n2C)n1CCCc1ccccc1	PLAP activator 2.1
CCCC1(C(=O)O)NC(c2ccccc2O)C2C(=O)N(c3cccc(Cl)c3)C(=O)C21 (configuration not stated)	PLAP activator 2.4
C=CCNC(=S)NNC(=O)C(CCC(C)C)CC(C)(C)O (configuration not stated)	PLAP activator 2.7 (no result: TNAP act mid DEA)
O=C(CC(c1ccccc1)c1ccccc1)Nc1ccc(Cl)cn1	none (no result: TNAP act mid DEA)
COc1cccc(N=Nc2c(=O)[nH]n3c(=O)cc(C)[nH]c23)c1	PLAP activator 2 (no result: TNAP act mid DEA)
CN(C)CCCNS(=O)(=O)c1cc(Cl)ccc1Cl	none
O=C(CN1CCCC1)Nc1c2c(nc3ccccc13)N(Cc1ccccc1)CC2	PLAP activator 2 (no result: TNAP act mid DEA)
CCOc1cc(C(c2c(C)[nH][nH]c2=O)c2c(C)[nH][nH]c2=O)ccc1OCc1ccc([N+](=O)[O-])cc1	PLAP activator 2.7 (no result: TNAP act mid DEA)
Nn1c(SCc2nc3ccccc3[nH]2)nnc1C1CCCCC1	PLAP activator 2.1
O=C(CCCSc1nc2ccccc2[nH]1)Nc1nnc(-c2ccccc2)o1	PLAP activator 2.1 (no result: TNAP act mid DEA)
C1=Nc2c(NCc3ccccc3)ncnc2Oc2ccccc21	HUVEC tox IL1B 91, NFkB transloc inh 98
CC12C=CC3(O1)C(C(=O)N(c1cccnc1)C3C(=O)NC1CCCCC1)C2C(=O)Nc1ccccc1 (configuration not stated)	NFkB transloc inh 31
CCN(CC)S(=O)(=O)c1ccc(NC(=O)C(OC)c2ccccc2)cc1 (configuration not stated)	HUVEC tox IL1B 89.5, NFkB transloc inh 97.7
CCn1nc(NC(=O)c2ccccn2)c2cc3cccc(C)c3nc21	IL1B NFkB pot 50.7
COc1ccc(C2C3=C(CCCC3=O)Nc3nc4ccccc4n32)cc1OC (configuration not stated)	none (no result: PLAP activator)
CC(=O)Nc1ccc(OCC=C(Cl)Cl)cc1	none

Screens: PubChem BioAssay, several laboratories
